For 100 molecules, AC50 and activity, negative = inhibition results are on record in PubChem BioAssay AID1851 (National Center for Advancing Translational Sciences (NCATS), 2009).

Molecules are shown by their SMILES. The whole screen tested about 16,000 compounds, of which about 2,600 (16%) were called active. Not shown: some 20% with an inconclusive outcome. A selection follows. Unmarked numbers belong to inactive results. Calls follow the shape of the dose curve; as a rule, active = well fitted curve in the direction sought with a large enough effect; inconclusive = small, poorly fitted or top-dose-only effect, or effect the other way; inactive = no such curve, though single readings can be large or run the other way.
% is scaled to controls: 0 for no effect and ±100 for the full control effect.

For the experiment, the target named is Cytochrome P450 2D6 (Homo sapiens) (UniProt P10635). Briefly: Cytochrome panel assay with activity outcomes. To be noted: recombinant CYP, pro-luciferin dealkylation, luminescence, p450-cyp2d6; series mostly up to 57.1 µM.
Cytochrome P450 2D6 (Homo sapiens), sequence (P10635 whole entry, looked up): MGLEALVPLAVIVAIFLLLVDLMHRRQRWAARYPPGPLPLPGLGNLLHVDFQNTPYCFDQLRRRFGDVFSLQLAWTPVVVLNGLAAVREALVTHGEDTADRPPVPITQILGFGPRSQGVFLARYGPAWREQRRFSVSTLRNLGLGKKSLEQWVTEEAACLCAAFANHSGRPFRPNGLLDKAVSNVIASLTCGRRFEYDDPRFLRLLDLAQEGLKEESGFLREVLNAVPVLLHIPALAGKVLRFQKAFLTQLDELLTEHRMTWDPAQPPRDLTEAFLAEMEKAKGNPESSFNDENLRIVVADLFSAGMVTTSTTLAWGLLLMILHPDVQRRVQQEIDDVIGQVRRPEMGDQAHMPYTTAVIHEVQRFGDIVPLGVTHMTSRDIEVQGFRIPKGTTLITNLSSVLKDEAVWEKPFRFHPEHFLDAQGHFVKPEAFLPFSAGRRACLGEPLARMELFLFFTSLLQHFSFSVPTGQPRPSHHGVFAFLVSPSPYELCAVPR
Usually AC50 stands for the concentration giving half of the maximal activity seen. In the case of `COCCNc1nc(-c2c(C)noc2C)nc2ccccc12`, the AC50 entry is “inactive”.
On to `CCOC(=O)c1[nH]c2cc(OC)c(OC)cc2c1NC(=O)c1ccc2c(c1)OCO2`, for which the AC50 result is “inactive”.
On the same count and under the same terms, in the case of `COc1ccc(Oc2ncc3nc(CCc4ccccc4)c(=O)n(C)c3n2)cc1` it was “inactive”; in that of `N=c1sccn1CC(=O)Nc1cccc(Oc2ccccc2)c1`, 1 µM (active).
The same measure, in the same setting: to `COc1cc(C)ccc1OCCOc1cc(C)ccc1Cl` belongs “inactive”; to `CCOc1ccc(NC(=O)c2ccc(OC)cc2)cc1`, “inactive”.
Same read-out and setting: to `NCCSSCCN` belongs “inactive”; to `CN(C)c1ccc(-c2nc(N(C)Cc3ccco3)c3ccccc3n2)cc1`, 12.6 µM (active); to `c1csc(CNc2ncncc2-c2ccoc2)c1`, 15.8 µM (active).
With `O=C(O)c1cc(=O)c2ccc(Cl)cc2[nH]1`, the AC50 result was “inactive”.
As to `c1ccc(NCCSc2nc3ccccc3s2)cc1`, the activity, negative = inhibition is 1.99% [at 11.4 µM].
Take `CCCCCCCCC(=O)N/N=C/c1ccccn1`: the AC50 result was “inactive”.
For `N#C/C(=C\c1ccc(N2CCCC2)c([N+](=O)[O-])c1)c1nc2ccccc2[nH]1`, the AC50 was 0.631 µM (active).
As for `O=C(Nc1ccccc1-c1nc2ccccc2[nH]1)c1ccc(S(=O)(=O)N2CCCCC2)cc1`, the AC50 entry was “inactive”.
On to `c1cncc(-c2nccc(NCc3cccs3)n2)c1`, for which the half-maximal activity concentration (AC50) was 0.631 µM (active).
Take `Cc1ccc(-n2c(-c3cc(C)n(C)n3)n[nH]c2=S)cc1`: the AC50 result was “inactive”.
On the same count and under the same terms, to `Cc1nc(S(=O)(=O)NC2CCCCC2)c(C#N)c(C)c1Cl` belongs “inactive”; to `O=C(CCCc1ccccc1)N1CCN(c2ccc([N+](=O)[O-])cc2)CC1`, “inactive”; to `Cc1ccc(CSc2nnc(-c3ccncc3)n2CC2CCCO2)cc1` (stereo not given), “inactive”.
`CCCS(=O)(=O)N1CCCC(C(=O)NCc2cccnc2)C1` (stereo not given): the AC50 result is “inactive”.
`O=C(O)c1ccccc1Nc1ccccc1`: the AC50 result was “inactive”.
On the same count and under the same terms, to `c1ccc2c(Nc3ccncc3)nc(-c3ccc4c(c3)OCO4)nc2c1` belongs 20 µM (active); to `N#CCCn1c(=O)c(CCc2ccccc2)nc2cnc(OCc3ccccc3)nc21`, “inactive”; to `CN1CCN(C(=O)C(C(=O)c2ccc(F)cc2)n2ccccc2=O)CC1` (stereo not given), “inactive”.
For the molecule `O=C1NC(=S)N/C1=C/c1cccc([N+](=O)[O-])c1O`, the AC50 entry is “inactive”.
On to `Cc1noc(C)c1C(=O)N1CCC[C@@]2(CCN(c3ncccn3)C2)C1`, for which the AC50 entry is “inactive”.
For the molecule `CCOC(=O)c1c(C)c(C(=O)N2CCN(C(=O)c3ccco3)CC2)c(C)n1C`, the AC50 entry is “inactive”.
`CCCCCc1nnc(NC(=O)C(=O)OCC)s1`: the AC50 entry is “inactive”.
`O=C(c1cnccn1)N1CCC[C@@]2(CCN(c3ccccn3)C2)C1`: the AC50 entry was “inactive”.
Turning to `COc1cccc(-c2cc(N(C)Cc3ccco3)ncn2)c1`, the AC50 is 15.8 µM (active).
As for `Cn1cccc1C(=O)N1CCC[C@@]2(CCN(Cc3cc(C(F)(F)F)cc(C(F)(F)F)c3)C2)C1`, the AC50 is 3.98 µM (active).
In the case of `O=[N+]([O-])c1ccc2ncccc2c1CCc1c([N+](=O)[O-])ccc2ncccc12`, the activity, negative = inhibition is -19.7% [at 11.4 µM].
Consider `Nc1ccccc1N=Nc1c(S(=O)(=O)O)cc2cc(S(=O)(=O)O)cc(O)c2c1O`, for which the activity, negative = inhibition was -13.1% [at 11.4 µM].
In the case of `CCOC(=O)c1ccc(NC(=O)C2CCCO2)cc1` (stereo not given), the AC50 result is “inactive”.
For the molecule `Cc1ccc(C2/C(=C(/O)c3ccc(Cl)cc3)C(=O)C(=O)N2CC2CCCO2)o1` (stereo not given), the AC50 result was “inactive”.
Take `CCC(CC)C(=O)Nc1cccc(/C(C)=N/NC(=O)c2c(Br)cnn2C)c1`: the AC50 entry is “inactive”.
Take `O=S(=O)(c1cccc2cnccc12)N1CCNCC1`: the AC50 entry was “inactive”.
Consider `NCC(=O)Nc1ccc(Cl)cc1C(=O)c1ccc[nH]1`, for which the activity, negative = inhibition was 3.55% [at 11.4 µM].
As for `Cc1cc(C)n(C(=O)c2cc3c(s2)CCCC3)n1`, the AC50 entry is “inactive”.
For `Cc1ccc(Nc2nc(-c3sc(NC(=O)c4cccc(Cl)c4)nc3C)cs2)cc1`, the AC50 result was “inactive”.
With `CC(=O)OC1CCC(OC(C)=O)c2c1n([O-])c(C)c(C)[n+]2=O` (stereo not given), the AC50 result is “inactive”.
Take `c1ccc2c(c1)c1ccccc1n2Cn1c2ccccc2c2ccccc21`: the activity, negative = inhibition is -12.9% [at 11.4 µM].
For `NS(=O)(=O)c1ccc(CNC(=O)/C=C/c2c(Cl)cccc2Cl)cc1`, the AC50 entry was “inactive”.
Regarding `CCC(C)NC(=O)c1ccccc1NC(=O)Nc1ccccc1` (stereo not given), the AC50 result was “inactive”.
On the same count and under the same terms, to `O=C(c1cc(C(F)(F)F)cc(C(F)(F)F)c1)N1CCC[C@@]2(CCN(Cc3ccncc3)C2)C1` belongs 5.01 µM (active); to `c1ccc(C[n+]2cccc(-c3cc4ccccc4[nH]3)c2)cc1`, 1.26 µM (active).
Take `Nc1nc(=O)c2[nH]cnc2n1O`: the activity, negative = inhibition is -6.92% [at 11.4 µM].
With `O=C(c1ccco1)N1CCC2(CCCN(C(c3ccccc3)c3ccccc3)C2)CC1`, the AC50 was 10 µM (active).
On to `CC(C)NC(=O)COC(=O)c1cc(=O)[nH]c2ccccc12`, for which the AC50 result is “inactive”.
`COc1ccc(C(=O)CCN(C)C)c2ccccc12`: the activity, negative = inhibition was -4.14% [at 11.4 µM].
With `COCCn1c(=O)c(-c2cn(C)c3ccccc23)nc2cnc(OCc3ccccc3)nc21`, the AC50 entry was “inactive”.
With `CC(C)c1nnc(NC(=O)CCC(=O)N2CCN(c3ccccn3)CC2)s1`, the AC50 entry was “inactive”.
The same measure, in the same setting: to `CCSc1nc2c(c(=O)[nH]1)C(c1ccncc1)C(C(=O)OC(C)C)=C(C)N2` (stereo not given) belongs “inactive”; to `CCOC(=O)c1c(C)oc2c1c(C=NC1CCS(=O)(=O)C1)c(O)c1ccccc12` (stereo not given), “inactive”; to `COc1cccc(NC(=O)COC(=O)c2c3c(nc4ccccc24)CCC(C)C3)c1` (stereo not given), 7.94 µM (active).
Turning to `C=CC[C@@H]1C=C[C@H](ON=C(C)C)[C@H](CO)O1`, the activity, negative = inhibition was 9.56% [at 11.4 µM].
As for `CC1(C)CC(=O)C(CCCN2C(=O)c3ccccc3C2=O)C(=O)C1`, the AC50 entry was “inactive”.
As to `CCOC(=O)CSC1=NC(=O)/C(=C\c2ccc(Cl)cc2)S1`, the AC50 entry is “inactive”.
Take `COCCNc1nc(-c2ccccc2Cl)nc2ccccc12`: the AC50 result is “inactive”.
Still for that read-out and setting: in the case of `CN(Cc1ccco1)c1cc(-c2ccoc2)ncn1` it was “inactive”.
On the same count and under the same terms, in the case of `Cc1ccccc1NC(=S)NN1CCN(C)CC1` it was “inactive”; in that of `Cc1ccc(S(=O)(=O)N2CCN(Cc3ccccc3C(F)(F)F)CC2)cc1`, 10 µM (active).
`O=C(O)/C(=C/c1c(C(=O)O)[nH]c2cc(Cl)cc(Cl)c12)c1ccccc1`: the AC50 entry was “inactive”.
The same measure, in the same setting: to `CCCn1c(=O)c2[nH]c(C3CCCC3)nc2n(CCC)c1=O` belongs “inactive”; to `COc1ccc(Br)cc1/C=C/C(=O)Nc1c(C)cccc1C`, “inactive”; to `COc1cccc(-c2cncnc2NCc2cccc(C)c2)c1`, 12.6 µM (active).
Take `COc1ccc(/C=C2\N=C(SC)N(C)C2=O)cc1`: the AC50 result is “inactive”.
On the same count and under the same terms, to `CS(=O)(=O)N1CCN(c2c(Cl)cccc2[N+](=O)[O-])CC1` belongs “inactive”; to `COc1ccc(CCN2C(=O)C(O)=C(C(=O)c3ccco3)C2c2cccs2)cc1OC` (stereo not given), “inactive”; to `CCC1(c2ccccc2)C(=O)NCNC1=O`, “inactive”.
Same read-out and setting: to `CC(C)(C)c1ccc(C(=O)N2CCC(C(=O)NCCC3=CCCCC3)CC2)cc1` belongs 22.4 µM (active).
In the case of `COc1ccc(-c2nc3c([nH]2)c(=O)n(C)c(=O)n3C)c(OC)c1`, the AC50 result was “inactive”.
The same measure, in the same setting: in the case of `O=C(Nc1cccc(F)c1)N1CC[C@@]2(CCCN(C(=O)c3cnccn3)C2)C1` it was “inactive”.
`CC(C)NNC(=O)c1ccncc1`: the AC50 entry was “inactive”.
For `O=C(O)C1C2C=CC3(CN(Cc4ccccn4)C(=O)C13)O2` (stereo not given), the AC50 result was “inactive”.
On to `COC(=O)N1CCC2(CCN(Cc3ccccc3OC)CC2)CC1`, for which the AC50 was 2 µM (active).
Consider `CCC(=O)OCc1c(C(F)(F)F)nn(C)c1Sc1ccc(F)cc1`, for which the AC50 result was “inactive”.
Regarding `CC[C@H](Cc1c(I)cc(I)c(N)c1I)C(=O)O`, the AC50 entry was “inactive”.
`Cc1nc(NS(=O)(=O)c2ccc(Br)cc2)c2c3c(sc2n1)CCC3`: the AC50 entry was “inactive”.
Consider `O=C(c1cccs1)N1CCN(C(=O)C(c2ccccc2)c2ccccc2)CC1`, for which the AC50 was 10 µM (active).
As to `c1ccc(-c2nc(-c3cccs3)[nH]c2-c2ccccc2)cc1`, the AC50 entry was “inactive”.
For the molecule `CCOc1ccc2[nH]c(=O)c(CN(CCc3ccccc3)C(=O)N3CCOCC3)cc2c1`, the AC50 result is “inactive”.
As for `Cc1cnn(CCC(=O)NNC(=S)Nc2cccc(Cl)c2)c1`, the AC50 result is “inactive”.
On to `N#Cc1cccc(-c2ccc3ncnc(NC4CCNCC4)c3c2)c1`, for which the AC50 result was “inactive”.
`Cc1cc(Cc2c(C)c(C)c(Cc3cc(C)cc(C(C)(C)C)c3O)c(C)c2C)c(O)c(C(C)(C)C)c1`: the activity, negative = inhibition is 12% [at 11.4 µM].
Consider `O=C(Nc1nnc(-c2ccc(Cl)cc2)o1)Nc1ccccc1Cl`, for which the AC50 entry was “inactive”.
For the molecule `CC(C)CC(=O)N[C@H](C(=O)N[C@H](C(=O)N[C@@H](CC(C)C)[C@H](O)CC(=O)N[C@@H](C)C(=O)N[C@@H](CC(C)C)[C@H](O)CC(=O)O)C(C)C)C(C)C`, the AC50 entry is “inactive”.
As to `CCC(=O)Nc1ccc(C(=O)NNC(=O)c2cccs2)cc1`, the AC50 result was “inactive”.
With `CCCCn1nnnc1SCC(=O)N1CCCC1`, the AC50 entry was “inactive”.
In the case of `O=C(CCCc1ccccn1)c1ccccc1`, the activity, negative = inhibition is -16.5% [at 11.4 µM].
Turning to `Cc1nc2c(ccc3nc(NC(=O)c4ccc5c(c4)OCCO5)sc32)s1`, the AC50 result is “inactive”.
As for `O=C(O)/C=C\c1ccc(Cn2ccnc2)cc1`, the AC50 entry is “inactive”.
For `C=CCSc1nc(C)cc(/C=C\c2ccccc2)c1C#N`, the AC50 was 2.82 µM (active).
For `CCOc1ccc(NC(=S)NC(=O)/C=C/c2ccc(OC)c(OC)c2)c([N+](=O)[O-])c1`, the AC50 result was “inactive”.
Still for that read-out and setting: in the case of `Cn1c(COc2nnc(-c3ccc(Cl)cc3)c3ccccc23)nc2ccccc21` it was “inactive”.
On to `C[C@@H](CCCCC(=O)Nc1ccc(C(F)(F)F)cc1)NCCc1cnc[nH]1`, for which the AC50 is 5.01 µM (active).
With `O=C(Cc1ccc(Br)cc1)OCC(=O)c1ccc2c(c1)OCCO2`, the AC50 result is “inactive”.
Consider `c1ccc2nc(-c3ccncc3)ccc2c1`, for which the AC50 was 15.8 µM (active).
Turning to `NC(=S)Nc1cccc2cccnc12`, the AC50 entry is “inactive”.
For the molecule `Cc1cc(NCc2ccccn2)ccc1Br`, the AC50 entry is “inactive”.
